Data taken from the supplement of paper PMC11634586.
Where a name gives a salt, the structure may show the parent alone. A number with no mark means an inactive call.

System: NCI-H1688
Assay: inhibition of cell viability relative to untreated control (fraction); higher = stronger growth inhibition, active = 0.5 or more
Conditions: 30 µM; 24 h
Description: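 Natural product library (TargetMol, 640 compounds) screened on NCI-H1688 SCLC cells at 30 µM for 24 h; viability by CCK-8 absorbance at 450 nm, normalised to untreated control and expressed as inhibition rate (fraction). Compounds with >50% reduction in viability were selected as hits.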

| SMILES | inhibition of cell viability |
| --- | --- |
| O=C1C=CC[C@@H]2[C@H]3CCCN4CCC[C@@H](CN12)[C@@H]34 [Sophocarpine] | -0.484 |
| CN1CCc2cc3c(cc2C1C1OC(=O)c2c1ccc1c2OCO1)OCO3 (single isomer, unassigned; (+)) [(+)-Bicuculline] | -0.023 |
| O=c1ccc2ccc3occc3c2o1 [Isopsoralen] | -0.0131 |
| CC(C)(C)[C@]1(O)CC2OC(=O)CC23C(=O)OC2OC(=O)[C@H](O)C231 (stereo not given in full) [Bilobalide] | 0.155 |
| CCN1C[C@]2(COC)[C@H](O)C[C@H](OC)[C@@]34[C@@H]5C[C@@]6(O)[C@H](OC(=O)c7ccccc7)[C@@H]5[C@@](OC(C)=O)([C@@H]([C@H](OC)[C@H]23)[C@@H]14)[C@@H](O)[C@@H]6OC [Aconitine] | -0.116 |
| S=C=NCc1ccccc1 [Benzyl isothiocyanate] | 0.59 (active) |
| CC[C@@]1([C@@H]2O[C@@H]([C@H]3O[C@@](O)(CO)[C@H](C)C[C@@H]3C)C[C@@H]2C)CC[C@H]([C@]2(C)CC[C@]3(C[C@H](O)[C@@H](C)[C@@H]([C@@H](C)[C@@H](OC)[C@H](C)C(=O)O)O3)O2)O1 [Monensin sodium salt] | 0.761 (active) |
| CN1[C@H]2C[C@H](OC(=O)[C@H](CO)c3ccccc3)C[C@@H]1[C@@H](O)C2 [Anisodamine] | 0.2 |
| C[C@@H]1CC[C@H]2[C@@H](C)C(=O)O[C@@H]3O[C@@]4(C)CC[C@@H]1[C@]32OO4 [Artemisinin] | 0.118 |
| C=C[C@@H]1C2=CCOC(=O)C2=CO[C@H]1O[C@@H]1O[C@H](CO)[C@@H](O)[C@H](O)[C@H]1O [Gentiopicrin] | -0.0346 |
| CN1[C@@H]2C[C@@H](OC(=O)[C@H](CO)c3ccccc3)C[C@H]1[C@@H]1O[C@@H]12 [Scopolamine HBr] | -0.0423 |
| O=C1C[C@@H]2OCC=C3CN4CC[C@]56c7ccccc7N1[C@H]5[C@H]2[C@H]3C[C@H]46 [Strychnine] | -0.0859 |
| NCCc1c[nH]c2ccc(O)cc12 [Serotonin hydrochloride] | 0.104 |
| C[C@H]1CC(=O)C[C@@H]2CC[C@H]3[C@@H]4CC[C@H](O)[C@@]4(C)CC[C@@H]3[C@]21C [Mesterolone] | 0.237 |
| C[C@H]1C(=O)O[C@@H]2CCN3CC=C(COC(=O)[C@](C)(O)[C@]1(C)O)[C@H]23 [Monocrotaline] | 0.161 |
| CC(C)=CCC[C@](C)(O)[C@H]1CC[C@]2(C)[C@@H]1[C@H](O)C[C@@H]1[C@@]3(C)CC[C@H](O[C@@H]4O[C@H](CO)[C@@H](O)[C@H](O)[C@H]4O)C(C)(C)[C@@H]3CC[C@]12C [Ginsenoside Rh2] | 0.269 |
| CC[C@H]1CN2CC[C@H]1C[C@@H]2[C@@H](O)c1ccnc2ccc(OC)cc12 [Hydroquinidine] | -0.0507 |
| CC(=O)OC12COC1CC(O)C1(C)C(=O)C(O)C3=C(C)C(O)CC(O)(C(OC(=O)c4ccccc4)C21)C3(C)C (stereo not given) [10-Deacetylbaccatin III] | 0.454 |
| CCC(=O)O[C@H]1CC[C@H]2[C@@H]3CC[C@H]4CC(=O)[C@H](C)C[C@]4(C)[C@H]3CC[C@]12C [Drostanolone Propionate] | 0.313 |
| C[C@]12CC[C@H](O)C[C@H]1CC[C@@H]1[C@@H]2CC[C@]2(C)[C@@H](c3ccc(=O)oc3)CC[C@]12O [Bufalin] | 0.985 (active) |

| SMILES | inhibition of cell viability |
| --- | --- |
| NCCc1ccccc1 [Phenethylamine] | -0.183 |
| COc1cc2c(cc1OC)C13CCN4CC5=CCOC6CC(=O)N2C1C6C5CC43 (stereo not given) [Brucin] | -0.145 |
| O=C(O)C1C2CCC(O2)C1C(=O)O (stereo not given) [Sodium Demethylcantharidate] | 0.314 |
| CC1=C(O)C(=O)C=C2C1=CC=C1[C@@]2(C)CC[C@@]2(C)[C@@H]3C[C@](C)(C(=O)O)CC[C@]3(C)CC[C@]12C [Celastrol] | 1 (active) |
| CC(=O)[C@]1(O)CC[C@@]2(O)[C@]1(C)[C@H](OC(=O)/C=C(\C)C(C)C)C[C@@H]1[C@@]3(C)CC[C@H](O)CC3=CC[C@]12O [Caudatin] | 0.161 |
| CN1[C@@H]2CC[C@H]1C[C@@H](OC(=O)C(CO)c1ccccc1)C2 (stereo not given in full) [Atropine] | -0.146 |
| CC(=O)O[C@@]12CO[C@@H]1C[C@H](O)[C@@]1(C)C(=O)[C@H](O)C3=C(C)[C@@H](OC(=O)[C@H](O)[C@@H](NC(=O)c4ccccc4)c4ccccc4)C[C@@](O)([C@@H](OC(=O)c4ccccc4)[C@H]21)C3(C)C [Deacetyltaxol] | 0.667 (active) |
| C[C@H]1O[C@H](O[C@H]2[C@H](O)[C@@H](O)[C@@H](O)[C@H](O)[C@@H]2O)[C@@H](N)C[C@@H]1NC(=N)C(=O)O [Kasugamycin hydrochloride] | 0.294 |
| CC(=O)O[C@H]1C[C@H](O[C@H]2[C@@H](O)C[C@H](O[C@H]3[C@@H](O)C[C@H](O[C@H]4CC[C@@]5(C)[C@H](CC[C@@H]6[C@@H]5C[C@@H](O)[C@]5(C)[C@@H](C7=CC(=O)OC7)CC[C@]65O)C4)O[C@@H]3C)O[C@@H]2C)O[C@H](C)[C@H]1O[C@@H]1O[C@H](CO)[C@@H](O)[C@H](O)[C@H]1O [Lanatoside C] | 0.994 (active) |
| N#C[C@H](O[C@@H]1O[C@H](C(=O)O)[C@@H](O)[C@H](O)[C@H]1O)c1ccccc1 [Laetrile] | 0.0291 |
| CNCC(O)c1ccc(O)cc1 (stereo not given) [Synephrine] | 0.204 |
| CCC1=CC2CN3CCc4c([nH]c5ccccc45)C(C(=O)OC)(C2)C13 (stereo not given) [Catharanthine sulfate] | 0.191 |
| COc1cc([C@@H]2c3cc4c(cc3[C@H](O)[C@H]3COC(=O)[C@H]23)OCO4)cc(OC)c1OC [Podophyllotoxin] | 0.839 (active) |
| C[C@@H]1CC[C@@]2(OC1)O[C@H]1C[C@H]3[C@@H]4CC=C5C[C@@H](O[C@@H]6O[C@H](CO)[C@@H](O[C@@H]7O[C@@H](C)[C@H](O)[C@@H](O)[C@H]7O)[C@H](O)[C@H]6O[C@@H]6O[C@@H](C)[C@H](O)[C@@H](O)[C@H]6O)CC[C@]5(C)[C@H]4CC[C@]3(C)[C@H]1[C@@H]2C [Dioscin] | 0.976 (active) |
| CCC1=C[C@H]2CN3CCc4c([nH]c5ccccc45)[C@](C(=O)OC)(C2)[C@H]13 [Catharanthine] | 0.0372 |
| C[C@@]12C(=O)OC(=O)[C@]1(C)[C@H]1CC[C@@H]2O1 [Cantharidin] | 0.983 (active) |
| COC(=O)C1=CCCN(C)C1 [Arecoline HBr] | 0.105 |
| NCCc1ccc(O)cc1 [Tyramine] | 0.176 |
| CC(C)[C@]12O[C@H]1[C@@H]1O[C@]13[C@]1(O[C@H]1C[C@H]1C4=C(CC[C@@]13C)C(=O)OC4)[C@@H]2O [Triptolide (PG490)] | 0.948 (active) |
| CC(C)=CCC[C@](C)(O)[C@H]1CC[C@]2(C)[C@@H]1[C@H](O)C[C@@H]1[C@@]3(C)CC[C@H](O)C(C)(C)[C@@H]3[C@@H](O[C@@H]3O[C@H](CO)[C@@H](O)[C@H](O)[C@H]3O)C[C@]12C [Ginsenoside Rh1] | 0.0296 |
